Shown are actives, neighbours in structure and some others; about 4.5% of the full set was active somewhere.
Rtt109 Vps75 – inhibitors of C. albicans Rtt109/Vps75 HAT, primary screen, biochemical, ThioGlo CoA-SH fluorescence, plate reader. inhibition, % at 34.9 µM. actives 0.16% (n = 330,000). purified Rtt109/Vps75, 4 h;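 active = inhibition of at least 50% in every replicate; inconclusive = best replicate reaches 50% inhibition but some replicates fall short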
HDAC3 inh – HDAC3 deacetylase inhibitors, primary screen, biochemical, fluorescence, cell-free homogeneous; Histone deacetylase 3 (Homo sapiens), O15379; recombinant HDAC3, fluorogenic peptide/trypsin coupled; inhibition, % at 8.3 µM; actives 0.15% (n = 320,000); AID 2718, 2010; in the data active = inhibition above about 26%, passing the limit was not always enough; inconclusive = no clear call, values can overlap the other calls
GRK2 inh – compounds blocking aptamer binding on GRK2 – biochemical, human GRK2, bead flow cytometry, HTS, primary screen; Beta-adrenergic receptor kinase 1 (Homo sapiens), P25098; FAM-aptamer displacement from GRK2; inhibition of aptamer binding, % at 10 µM; actives 0.59% (n = 330,000); AID 488847, 2010;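 active = inhibition of aptamer binding above 40%, roughly 3 SD of noise, on plates passing a quality check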;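 also: median bead fluorescence of bound FAM aptamer so fluorescent compounds give negative values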
Efflux pump inh – inhibitors of Candida efflux pumps in yeast, primary screen, S. cerevisiae, Nile Red, multiplex; inhibition, % at 10 µM; AID 485275, 2010; actives 0.44% (n = 330,000); S. cerevisiae Candida pump triplex;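 active = plate passing quality check with inhibition over a set limit, or well fluorescence over plate mean plus 4 SD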;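 also: Nile Red retained in pooled yeast measured as flow cytometry median fluorescence; 0% = buffer negative control and 100% = Enniatin B positive control; higher means more Nile Red kept so more efflux inhibition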
Rce1 inhib – yeast Rce1p protease inhibitors, primary screen, biochemical, fluorescence, cell-free homogeneous; CAAX prenyl protease 2 (Saccharomyces cerevisiae (strain ATCC 204508 / S288c)), Q03530; yeast membranes, quenched prenylated peptide cleavage fluorescence; calls only; actives 0.27% (n = 290,000); AID 2563, 2010;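 active = fall in fluorescence gain of 50% or more versus controls, with final raw signal at or below 3038400; inconclusive = same 50% fall but final raw signal above 3038400; inactive = fall in fluorescence gain under 50%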;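 also: plate controls were neutral control wells for no effect and wells lacking membranes for full effect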
ALR inh – inhibitors of human ALR sulfhydryl oxidase, primary screen, biochemical, H2O2 detection, HRP-luminol luminescence, single point; actives 3.8% (n = 290,000); FAD-linked sulfhydryl oxidase ALR (Homo sapiens), P55789; inhibition, % (concentration not given with the values); purified ALR, DTT oxidation;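 active = mean replicate inhibition above about 79%, with every replicate also reaching it, limit read from the data; inconclusive = only one of the two criteria met; inactive = mean below limit and not every replicate reaching it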
Target sequence (P55789 whole entry, looked up): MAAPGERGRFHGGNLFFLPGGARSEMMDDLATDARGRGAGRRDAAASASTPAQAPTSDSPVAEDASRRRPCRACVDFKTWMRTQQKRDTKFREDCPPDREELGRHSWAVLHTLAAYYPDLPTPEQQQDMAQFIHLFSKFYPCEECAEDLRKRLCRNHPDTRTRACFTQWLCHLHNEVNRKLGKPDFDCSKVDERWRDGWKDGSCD
* hit, by the source's call; i = inactive; ? = inconclusive; / = not tested or not shown; + = active, no number.

SMILES	Rtt109 Vps75	HDAC3 inh	GRK2 inh	Efflux pump inh	Rce1 inhib	ALR inh
Cc1cc(O)ccc1Nc1nc(-c2sc(N)nc2C)cs1	17	0	0	0	i	85*
COc1cc(/C=C2\SC(=S)N(NC(=O)c3ccncc3)C2=O)ccc1O	18	/	1	0	i	99*
Cc1cccc(Nc2nc(OCC#N)nc(N(C)C)n2)c1	3	-1	0	0	i	/
CC(=O)N1CCN(c2c(F)c(F)c(C(F)(F)F)c(F)c2F)CC1	22	/	/	/	i	/
COC(=O)c1[nH]c2ccc(C)cc2c1NS(=O)(=O)c1ccc(F)cc1	5	2	1	0	i	79*
COc1cccc(-c2csc(NC(=O)Oc3ccccc3)n2)c1	11	-15	4	0	i	37
C/C(=N\NC(=O)c1cc(Br)ccc1O)c1ccccn1	-1	11	1	0	i	85*
COc1ccc(C(=O)NC(=S)NNC(=O)c2ccc(O)cc2)cc1[N+](=O)[O-]	/	1	0	0	i	97*
CCOC(=O)N1CCC(N2C(=O)c3ccccc3C2Nc2ccc(C)cc2)CC1 (stereo not drawn)	3	3	2	0	i	99*
CCOc1cc(/C=C2/NC(=O)N(CC(=O)OC)C2=O)ccc1O	4	7	0	0	i	96*
OC[C@H]1O[C@@H](Oc2ccc(O)cc2)[C@H](O)[C@@H](O)[C@@H]1O	1	/	/	/	/	/
COCCn1c(SCC(=O)Nc2ccccc2OC)nc2ccccc2c1=O	-1	-5	17	0	i	0
CCN(CC)CCN(C(=O)Cn1nnc(-c2ccc(C)o2)n1)C(C(=O)NC(C)(C)C)c1cccs1 (stereo not drawn)	15	3	1	0	i	-18
O=S(=O)(c1ccc(Cl)cc1)N1CCN=C1SCc1cccc(Cl)c1	-1	0	2	0	i	/
Cc1cccc(NC(=O)CSc2ncnc3nc[nH]c23)c1	6	-5	3	0	i	90*
COc1ccc(C(=O)N/C(=C/c2cccs2)c2nc3ccccc3[nH]2)cc1OC	6	3	0	0	i	-10
COc1ccc(CC(=O)NCc2ccc(F)cc2)cc1S(=O)(=O)N1CCOCC1	2	-1	0	0	/	-2
O=C(CSc1nccc(=O)[nH]1)N1CCN(c2ccccc2)CC1	-4	-4	0	0	i	92*
CC(OC(=O)c1ccc2c(=O)n3c(nc2c1)CCC3)C(=O)NC1CCCCC1C (stereo not drawn)	-3	-3	2	0	+	13
CC(NC(=O)N1CCN(c2ccccc2F)CC1)c1ccc(F)c(F)c1 (stereo not drawn)	-7	4	0	0	i	0
CCC(=O)Nc1cccc(-c2cn3ccccc3n2)c1	-6	-15	0	0	i	/
O=C(Cc1ccccc1[N+](=O)[O-])c1ccc2c(c1)OCO2	3	/	/	/	/	/
N#CNC(=Nc1ccccc1F)SCc1ccc(C(=O)O)cc1	3	4	0	0	i	99*
O=C(CSc1ccccc1)Nc1ccc2c(c1)OCCO2	-11	0	0	0	/	-6
C#CCOCCOCCOCCNc1nc(N2CCN(C(=O)CCCCCCCCCCNC(=O)[C@H](CCCCN)n3cc(CCO)nn3)CC2)nc(N2CCN(C(=O)CCCCCCCCCCNC(=O)[C@H](CCCN=C(N)N)n3cc(C[C@@H](C)CC)nn3)CC2)n1	2	29*	0	0	/	34
CCc1cc(CC)c(/C=N/NC(N)=O)c(CC)c1/C=N/NC(N)=O	6	6	0	0	i	0
CC(C)Cc1nc2ccc(N)cc2[nH]1	19	7	0	0	i	100*

Source: PubChem BioAssay (several laboratories)
